{"source": "PubChem BioAssay (NCI)", "note": "Compounds without any hit were thinned out: in the full panel of roughly 83,000, 20% have a hit.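 96-well plates, one dose, 48 hours. Percent growth reported; active if below 10.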 Unmarked numbers belong to inactive results. Active and inactive are the calls of the source.", "data": [{"test_system": "SN12C renal", "experiment": "NCI-60 one-dose screen, 48 h (100 = growth as untreated, 0 = no growth, -100 = all killed)", "conditions": "10 µM unless noted", "experimental": "Growth inhibition of the SN12C human tumor cell line is measured as a screen for anti-cancer activity. Cells are grown in 96 well plates and exposed to the test compound for 48 hours. Compounds are tested at a single concentration, which is 10^-5 M for most compounds. The reported endpoint is percent growth (GI% or GIPRCNT), where numbers from 0 - 100% represent growth inhibition, and numbers from -100% - 0 represent cell death. For example, a value of 40 represents 60% growth inhibition. A value of 0 means no net growth occurred over the course of the experiment. A value of -40 indicates 40% of cells at the beginning of the experiment died by the end of the experiment. A value of -100 means all cells are dead at the end of the experiment.\nNCI-60 Human Tumor Cell Lines Screen was performed using the standard one-dose NCI protocol, which is described in more detail at https://dtp.cancer.gov/discovery_development/nci-60/default.htm.\nCompounds with GIPRCNT values below 10 were considered active. Activity score was based on GIPRCNT using the following formula: […]\nScore is 0 for GIPRCNT values of 100 or above, 50 for GIPRCNT values of 0, and 100 for GIPRCNT values of -100.", "values": [{"smiles": "COc1ccc(N(c2nc(-c3ccc([N+](=O)[O-])cc3)cs2)C(C)C)cc1", "growth": "91.4%"}, {"smiles": "CC1Cc2c(Cl)ncnc2N(C)c2ccc(O)cc21", "note": "(stereo not given)", "growth": "82.6%"}, {"smiles": "O=C(Nc1ccc(C(=O)/C=C/c2ccc(N3CCOCC3)cc2)cc1)Nc1ccc([N+](=O)[O-])cc1", "growth": "97%"}, {"smiles": "CC1Cc2c(Cl)ncnc2N(C)c2ccccc21", "note": "(stereo not given)", "growth": "15.8%"}, {"smiles": "C[C@@H]1C[C@H]2C(=O)O[C@@H](C)[C@H](NC(=O)[C@H](Cc3cc(F)cc(F)c3)NC(=O)Nc3ccc(C4CC4)cc3F)C(=O)N3CCC[C@H]3C(=O)N3CCCC[C@H]3C(=O)N[C@@H](C)C(=O)N2C1", "growth": "15.8%"}, {"smiles": "CC1(C)CC[C@]2(C(=O)O)CC[C@]3(C)[C@H](CC[C@@H]4[C@@]5(C)CCC(=O)C(C)(C)[C@@H]5CC[C@]43C)[C@H]2[C@H]1OC(=O)C(F)(F)F", "growth": "-82.1% [100 µM] (active)"}, {"smiles": "C[C@H]1[C@H](C)CC[C@]2(C(=O)N3CCN(C)CC3)CC[C@]3(C)C(=CC[C@@H]4[C@@]5(C)C/C(=C/c6ccco6)C(=O)C(C)(C)[C@@H]5CC[C@]43C)[C@H]12", "growth": "28% [100 µM]"}, {"smiles": "COc1cc2c(c(Br)c1N)-c1cc(Br)c(N)cc1C2=O", "growth": "39.9%"}, {"smiles": "COc1cc2c(cc1OC(C)=O)C(=O)CCCC2", "growth": "112%"}, {"smiles": "CCOc1ccc(S(=O)(=O)Nc2ccc3c(c2)N(S(=O)(=O)CC)CCC3)cc1", "growth": "85.1%"}, {"smiles": "C1=C[C@H]2O[C@@H]1c1ccc3[nH]ccc3c12", "growth": "102%"}, {"smiles": "O=C1CN(Cc2ccc(C(=O)NO)cc2)C(=O)[C@@H](Cc2ccccc2)N1", "growth": "102%"}, {"smiles": "CCC(Br)(CC)C(=O)c1ccc(OCC(=O)O)c(Cl)c1Cl", "growth": "89.1%"}, {"smiles": "COc1ncc(-c2ccc3nccc(C#CCCCCC(=O)NO)c3c2)cc1NS(=O)(=O)c1ccc(F)cc1F", "growth": "15%"}, {"smiles": "O=C(N/N=C\\c1cc(Cl)ccc1O)N/N=C/c1cc(Cl)ccc1O", "growth": "66.8%"}, {"smiles": "C#C[C@]1(O)CC[C@H]2[C@@H]3CC=C4c5nc(Nc6ccccc6[N+](=O)[O-])sc5CC[C@]4(C)[C@H]3CC[C@@]21C", "growth": "79.5%"}, {"smiles": "CCCCCN(CCCCC)CCCCCCCCN1CCCc2ccccc21", "growth": "89.7%"}, {"smiles": "Nc1nc(Cl)c2ncn(Cc3cc4c(cc3I)OCO4)c2n1", "growth": "33%"}, {"smiles": "Nc1nc(Nc2ccccc2)c2ncn(Cc3cc4c(cc3Br)OCO4)c2n1", "growth": "7.96% (active)"}, {"smiles": "Cc1cc(C)c(O)c(CNCCCNCc2cc(C)cc(C)c2O)c1", "growth": "73.4%"}, {"smiles": "CCCCCCSc1ncnc2nc[nH]c12", "growth": "92.4%"}, {"smiles": "O=C1CC(C(F)(F)F)Cc2nc3ccc(Br)cc3cc21", "note": "(stereo not given)", "growth": "85.8%"}, {"smiles": "COc1ccccc1S(=O)Nc1ccccc1", "note": "(stereo not given)", "growth": "94.4%"}, {"smiles": "COc1ccc(CC(C#N)c2ccc(Cl)cc2)cc1", "note": "(stereo not given)", "growth": "99.7%"}, {"smiles": "CCOc1cc(/C=N\\NC(=O)N/N=C/c2ccc(O)c(OCC)c2)ccc1O", "growth": "51.3%"}, {"smiles": "CC1(C)OC2[C@@H](CNC(=O)NC(=O)NC(=O)CI)O[C@@H](n3cnc4c(NC(=O)Nc5ccccc5)ncnc43)[C@H]2O1", "note": "(stereo not given in full)", "growth": "82.8%"}, {"smiles": "CC1(C)CC[C@]2(C(=O)O)CC[C@]3(C)C(=CC[C@@H]4[C@@]5(C)C/C(=C/c6cccnc6)[C@H](O)C(C)(C)[C@@H]5CC[C@]43C)[C@@H]2C1", "growth": "6.59% [100 µM] (active)"}, {"smiles": "O=C(NCc1ccc(Cn2c(=O)sn(-c3ccccc3)c2=O)cc1)OCc1ccc2c(Br)cc(Br)c(O)c2n1", "growth": "-61.4% (active)"}, {"smiles": "CCOC(=O)c1sc2nc(-c3cc(OC)c(OC)c(OC)c3)nc(N3CCOCC3)c2c1C", "growth": "36%"}, {"smiles": "FC(F)(F)c1ccc2c(c1)Sc1ccccc1N2", "growth": "100%"}, {"smiles": "[2H]C1([2H])CCN(C(=O)C2CC2)c2cc(NS(=O)(=O)c3ccc(-c4cccc(C(N)=O)c4)cc3)ccc21", "growth": "43.7%"}, {"smiles": "Cc1cnc(N)nc1OCCNC(=O)c1cccc(-c2ccc(S(=O)(=O)Nc3ccc4c(c3)N(C(=O)C3CC3)CCC4)cc2)c1", "growth": "79.7%"}, {"smiles": "NC(=O)c1cccc(-c2ccc(S(=O)(=O)Nc3ccc4c(c3)N(C(=O)C3CC3)CCC4)cc2)c1", "growth": "52.1%"}, {"smiles": "Cc1ccc2c(n1)C(=O)C(Cl)=C(Nc1ccc(N3CCN(C)CC3)cc1)C2=O", "growth": "-88.5% (active)"}, {"smiles": "C=C(C)[C@@H]1CC[C@]2(C)[C@H](CC[C@@H]3[C@@H]([C@@](C)(O)CCC=C(C)C)CC[C@]32C)[C@@]1(C)CCC(=O)O", "growth": "-64.2% [100 µM] (active)"}, {"smiles": "C=C(C)[C@@H]1CC[C@]2(COCCCN)CC[C@]3(C)[C@H](CC[C@@H]4[C@@](C)(CCCNCCCN)[C@H](C(=C)C)CC[C@]43C)[C@@H]12", "growth": "-52% [100 µM] (active)"}, {"smiles": "O=[N+]([O-])c1ccc(O)c(-c2nc3ccccc3s2)c1", "growth": "64.9%"}, {"smiles": "Fc1cc2[nH]ncc2c2c3c(c(-c4cn[nH]c4)nc12)CCCC3", "growth": "7.63% (active)"}, {"smiles": "Fc1cc2[nH]ncc2c2c3c(c(-c4cn[nH]c4C(F)(F)F)nc12)C1CCC3C1", "note": "(stereo not given)", "growth": "6.09% (active)"}, {"smiles": "C=C(C)[C@@H]1CC[C@]2(C(=O)NCCNCCNC(=O)OC(C)(C)C)CC[C@]3(C)[C@H](CC[C@@H]4[C@@]5(C)CCC(=O)C(C)(C)[C@@H]5CC[C@]43C)[C@@H]12", "growth": "39.9% [100 µM]"}]}]}
